# From PubChem
# hNpr1 antagonist = blocks ANP-stimulated signaling of human Npr1 receptor; HEK293 hNpr1 GloSensor cGMP, ANP-stimulated luminescence; hit rate 1.6% among 76,000; Potency, µM (titrated, usually from 46.3 µM), without a hit: top-dose activity change, negative = inhibition, usual class: inhibitors; AID 1347048; calls by dose curve; further: on the % scale 0 is the no-effect control and ±100 the full control effect; nearly all actives have a fitted effect of over 60% in size
# Target sequence (P16066 whole entry, looked up): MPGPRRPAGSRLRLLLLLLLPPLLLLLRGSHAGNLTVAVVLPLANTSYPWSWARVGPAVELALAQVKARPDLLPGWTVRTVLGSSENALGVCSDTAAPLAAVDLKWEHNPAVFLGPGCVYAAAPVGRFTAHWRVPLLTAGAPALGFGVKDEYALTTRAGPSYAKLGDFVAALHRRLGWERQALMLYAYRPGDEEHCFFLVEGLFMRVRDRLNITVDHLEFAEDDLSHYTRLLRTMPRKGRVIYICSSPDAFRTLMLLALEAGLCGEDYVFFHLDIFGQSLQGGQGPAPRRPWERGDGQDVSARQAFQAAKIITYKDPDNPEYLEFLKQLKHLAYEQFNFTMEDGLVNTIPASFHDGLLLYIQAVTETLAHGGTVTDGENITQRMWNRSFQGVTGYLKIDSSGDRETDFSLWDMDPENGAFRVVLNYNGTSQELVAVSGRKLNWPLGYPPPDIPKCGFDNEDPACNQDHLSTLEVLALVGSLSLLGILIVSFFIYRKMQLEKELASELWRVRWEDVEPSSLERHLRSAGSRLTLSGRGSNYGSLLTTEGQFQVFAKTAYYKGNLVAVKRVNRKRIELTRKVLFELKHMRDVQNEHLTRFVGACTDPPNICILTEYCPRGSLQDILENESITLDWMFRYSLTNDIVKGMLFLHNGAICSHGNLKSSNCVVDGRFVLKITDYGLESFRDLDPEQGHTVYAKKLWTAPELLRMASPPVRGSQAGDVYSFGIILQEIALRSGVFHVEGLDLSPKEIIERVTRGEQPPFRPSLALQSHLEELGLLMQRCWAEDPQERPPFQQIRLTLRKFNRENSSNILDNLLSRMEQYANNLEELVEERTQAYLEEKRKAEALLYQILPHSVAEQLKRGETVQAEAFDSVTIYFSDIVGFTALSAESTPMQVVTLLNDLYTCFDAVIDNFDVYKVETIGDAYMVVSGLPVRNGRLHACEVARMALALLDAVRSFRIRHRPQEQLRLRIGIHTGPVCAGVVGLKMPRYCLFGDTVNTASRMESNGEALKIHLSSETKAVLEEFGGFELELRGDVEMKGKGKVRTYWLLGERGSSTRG
#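 HEK293 cells stably expressing human Npr1 and cGMP GloSensor pGS-40F, loaded 2 h with 2% GloSensor reagent, given compound 30 min at room temperature. Luminescence read before and 20 min after 0.1 nM hNppA.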
# FLuc inh-1 = inhibitors of firefly (Photinus pyralis) luciferase. purified P. pyralis luciferase, luminescence, biochemical. P08659. Potency, µM (series often up to 115 µM), actives largely listed as inhibitors. hit rate 2.5% among 76,000; further: on the % scale 0 is the no-effect control and ±100 the full control effect; nearly all actives have a fitted effect of over 65% in size
#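 Cell-free enzyme assay, 10nM P. pyralis luciferase, luciferin and ATP each at 10uM. Inhibition profiled over a 6-point titration, read as luminescence.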
# 3T3 cytotox = cytotoxic compounds in NIH 3T3 cells | NIH 3T3 viability, CellTiter-Glo ATP luminescence, 48-72 h | Potency, µM (highest dose often 96.7 µM), for the others: top-dose activity change, negative = cytotoxicity, hits mostly inhibitors | hit rate 4.3% among 94,000 | AID 1345082; further: on the % scale 0 is the no-effect control and ±100 the full control effect; nearly all actives have a fitted effect of over 55% in size
#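 ATP-dependent luminescence (CellTiter-Glo) served as the viability signal for NIH 3T3 cells treated with compound for 48 or 72 hr at 37 °C.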
# HEK293 tox = cytotoxic compounds in HEK 293 cells; HEK 293 viability, ATP luminescence (CellTiter-Glo), 48-72 h; Potency, µM (titrated, usually from 115 µM), for the others: top-dose activity change, negative = cytotoxicity, hits mostly inhibitors; hit rate 6.6% among 94,000; AID 1345083; further: on the % scale 0 is the no-effect control and ±100 the full control effect; nearly all actives have a fitted effect of over 60% in size
#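 HEK 293 seeded at 250 cells/well receive compound via pintool. After 48 or 72 hr at 37 degree Celsius, 5% CO2 and 95% humidity, CellTiter-Glo is dispensed and luminescence read following 10 min at room temperature.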
# FLuc SDR -ATP = firefly luciferase binding stabilization, ATP absent | shares compounds with FLuc inh-1 | Purified FLuc-C-HiBiT, Nano-Glo HiBiT luminescence, no ATP | Potency, µM (series often up to 32.7 µM), without a hit: at the highest dose activation (signal gain), most hits filed as activators | hit rate 7.8% among 1,300 | AID 1963318; further: nearly all actives have a fitted effect of over 55% in size
# FLuc SDR ATP = firefly luciferase binding stabilization, ATP added; shares compounds with FLuc inh-1; purified FLuc-C-HiBiT + ATP, HiBiT complementation luminescence; Potency, µM (series often up to 32.7 µM), inactives show at the top dose activation (gain of signal), most hits filed as activators; hit rate 8.7% among 1,300; AID 1963319;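 further: signal reports ligand binding via conformational change of the enzyme rather than luciferase catalysis; % of control where 0% means no effect; nearly all actives have a fitted effect of over 55% in size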
# FLuc inh-2 = firefly luciferase enzyme inhibition; hit rate 42% among 1,300; shares compounds with FLuc inh-1; purified FLuc-C-HiBiT enzyme, luciferin luminescence; Potency, µM (series often up to 32.7 µM), inactives show at the highest dose activity change, negative = inhibition, actives largely listed as inhibitors; AID 1963320; further: on the % scale 0 is the no-effect control and ±100 the full control effect; nearly all actives have a fitted effect of over 70% in size
# * marks the source's active call; other numbers are inactive results; i = inactive; ? = inconclusive; nt = no result given; [ ] = remark or other dose. In the library only some 11% were active in any assay of this set; here they are far more common. Unless noted, the call rests on the fitted dose curve; in most records, active means well fitted curve in the direction sought with a large enough effect; inconclusive means small, poorly fitted or top-dose-only effect, or another doubt; inactive means no such curve, though single readings can be large; an effect the other way counts as inactive or inconclusive. Potency means the concentration at half of the fitted maximal effect.
SMILES,hNpr1 antagonist,FLuc inh-1,3T3 cytotox,HEK293 tox,FLuc SDR -ATP,FLuc SDR ATP,FLuc inh-2
Cn1cc(-c2cnc(Nc3ccc(N4CCOCC4)cc3)c3c2CCO3)cn1,-18%[70.6 µM],4µM*,?,?,?,?,14µM*
CSCC(=O)N[C@H]1CCN2C(=O)c3cc(/C=C/c4ccccc4)ccc3NC(=O)[C@H]12,2%[70.6 µM],11µM*,-26%[174 µM],?,17%[49.3 µM],10%[49.3 µM],?
O=C(Nc1cnc(-c2ccccc2)nc1)c1ccc(F)c(F)c1,3%,i,i,10%,nt,nt,nt
COc1ccc(Nc2ccnc(N3CCN(C(=O)Cc4ccccn4)CC3)n2)cc1,nt,nt,-29%,-30%,nt,nt,nt
O=C(NCCc1ccccc1F)c1nc2sccn2c1Br,?,1.6µM*,?,?,24%,?,7µM*
CCOC(=O)c1ccc(NC(=O)c2nsc3ccccc23)cc1,nt,nt,nt,nt,26%,20%,3.5µM*
COc1ccc(-c2ccc3nnc(CNC(=O)c4ccccc4F)n3n2)cc1,20%,i,-21%,-23%,nt,nt,nt
COCC(=O)Nc1nc2c(s1)C[C@@H]1[C@](C)(CO)[C@H](O)CC[C@@]1(C)[C@@H]2CC(=O)N1CCC(C)CC1,0%,i,-6%,i,nt,nt,nt
N#Cc1cccnc1-c1ccc(C(=O)N2CCC(NC(=O)C3CCCC3)CC2)cc1,nt,nt,-28%,-16%,nt,nt,nt
CCNC(=O)N[C@@H]1C=C[C@@H](c2c(C)nn(-c3ccc(F)cc3)c2C)C1,20µM*,6.3µM*,?,89µM*,26%[49.3 µM],?,?
CN(Cc1cnn(C)c1)C(=O)c1csc2nc(-c3ccc(C(F)(F)F)cc3)cn12,?,4.5µM*,?,?,?,?,4.4µM*
Cc1ccc(-c2nc(-c3ccccc3)no2)c(Cl)c1,nt,nt,nt,nt,3.9µM*,3.5µM*,0.2µM*
O=C(O)c1cccc(-c2noc(-c3cccc(Cl)c3)n2)c1,nt,nt,nt,nt,12µM*,0.022µM*,0.007µM*
CCN(CC)S(=O)(=O)N(C)CC1CCCN(CCc2ccccc2OC)C1 (centres undefined),3%,i,-19%,?,nt,nt,nt
Cc1nnc2ccc(N3CCC(NC(=O)Nc4ccc(Cl)cc4)C3)nn12 (centres undefined),nt,nt,-24%,?,nt,nt,nt
Cc1ccc(C2=NC(c3ccccc3)=Nc3ccc(Cl)cc3N2)cc1,nt,nt,nt,nt,13%,10%,-9%
COc1ccc(NC(=O)/C(C#N)=C/c2ccc(C)o2)cc1,nt,nt,nt,nt,22%,17%,?
CN(C)CCNC(=O)c1cccc2c1CCN2C(=O)Nc1ccccc1,?,3.5µM*,-4%,?,17%,1.1µM*,0.7µM*
O=C(N[C@@H]1CN(Cc2ccccc2)C[C@H]1CO)c1ccnnc1,-16%,i,-7%,-8%,nt,nt,nt
Cc1ccc(-c2cn3c(n2)CO[C@@H](CNC(=O)C2CCCC2)C3)cc1,-12%[70.6 µM],i,-31%[138 µM],?,nt,nt,nt
c1csc(CN2CCC(Oc3ccccc3-c3nc(-c4cnccn4)no3)C2)c1 (centres undefined),-13%,i,?,?,nt,nt,nt
COCc1ccc2c(c1)c(OC(C)(C)C(=O)NCC[S+](C)(=O)[O-])nn2Cc1cccnc1,-1%,i,?,i,nt,nt,nt
O=C(Cc1ccc(Cl)cc1)N1CCC2(CC1)NC(=O)N(c1cccc(F)c1)N2,5%,i,?,?,nt,nt,nt
O=C1CC(c2ccccc2)N(Cc2ccncc2)CCCN(C(=O)Nc2ccccc2F)CCN1 (centres undefined),4%,i,-24%,-14%,nt,nt,nt
O=C(O)c1cccc2c1CCN2C(=O)Nc1ccc(F)cc1,0.32µM*,0.0079µM*,?,8.9µM*,11µM*,0.0062µM*,0.0035µM*
SMILES,hNpr1 antagonist,FLuc inh-1,3T3 cytotox,HEK293 tox,FLuc SDR -ATP,FLuc SDR ATP,FLuc inh-2
CNC(=O)c1cc(C2CC2)nc2onc(C3CCCN3C(=O)c3cccnc3)c12 (centres undefined),nt,nt,-12%,-10%,nt,nt,nt
Oc1ccccc1CN1CCNc2cc(Nc3ccccc3)ncc2C1,-25%[70.6 µM],5.6µM*,32µM*,28µM*,17%,12%,?
O=C(NCc1ccc2c(c1)OCO2)C1CCN(C(=O)c2ncn3c2COC(c2ccccc2)C3)CC1 (centres undefined),-24%,7.9µM*,i,14%,16%,?,7µM*
Cc1ccc(C2Cn3nnc(C(=O)N4CCC(C(=O)Nc5ccc(F)cc5)CC4)c3CO2)cc1 (centres undefined),-13%,11µM*,-8%,-19%,14%,?,?
Fc1ccc(-c2nnc3ccc(Nc4ccc(N5CCOCC5)cc4)nn23)nc1,-1%[70.6 µM],i,?,?,nt,nt,nt
O=C(NCC(F)(F)F)[C@@H]1CCCN1c1nccc(Nc2ccccc2Cl)n1,nt,nt,-22%,?,nt,nt,nt
CN(C)c1cccc(C(=O)Nc2ccc3c(N4CCOCC4)ncnc3c2)c1,-14%,13µM*,-66%,?,27%,?,?
Cc1ccc(S(=O)(=O)Nc2nc3c(s2)C[C@]2(C)CC[C@@H]4[C@H](OC(=O)[C@H]4C)[C@H]2[C@@H]3C)cc1,-2%,?,-23%,-21%,nt,nt,nt
COc1ccc(-n2nc3ccc(NC(=O)c4c(OC)cccc4OC)cc3n2)cc1,nt,nt,nt,nt,16%,12%,-16%
CCOc1ccc2nc(NC(=O)c3ccccc3)sc2c1,nt,nt,nt,nt,?,?,0.88µM*
O=C1CC(c2noc(C3CCC3)n2)CN1C1CCCCC1 (centres undefined),0%,i,-3%,i,nt,nt,nt
COc1ccc(C(=O)NCC2Cc3cc(C)cc(-c4nc5ccccc5s4)c3O2)c(OC)c1OC (centres undefined),nt,nt,nt,nt,15%,11%,1%
CNC(=O)CCn1ncc2cc(OCc3ccccc3-c3cccc(NC(C)=O)c3)ccc21,-19%,8.9µM*,?,?,27%,?,3.1µM*
Cc1cc(-c2nc3cc(F)ccc3s2)ccc1NC(=O)[C@@H](N)CCCCN,nt,nt,nt,nt,30%,?,2.5µM*
CSCC(=O)Nc1nc2c(s1)C[C@]1(C)CC[C@@H]3[C@H](OC(=O)[C@H]3C)[C@H]1[C@@H]2C,7.1µM*,0.89µM*,100µM*,35µM*,?,?,4.5µM*
CC[C@@H]1[C@@H](NC(=O)C2(c3ccc(S(C)(=O)=O)cc3)CCC2)[C@@H]2CCO[C@H]12,-10%,i,2%,-3%,nt,nt,nt
O=C(Cc1ccc(F)cc1)N1CCCC(C(=O)N2CCC(N3CCOC3=O)CC2)C1 (centres undefined),nt,nt,-2%,1%,nt,nt,nt
COc1cccc(-c2nc(-c3cccc(C(=O)O)c3)no2)c1,nt,nt,nt,nt,12µM*,0.007µM*,0.0039µM*
